Assay results: PubChem BioAssay (Tox21)
Results filed as inconclusive are left out. Active and inactive are the calls of the source. Unless noted, the call rests on the fitted dose curve; in most records, active means well fitted curve in the direction sought with a large enough effect in the repeat runs; inconclusive means weak or mixed curves; inactive means no such curve, though single readings can be large; an effect the other way counts as inactive or inconclusive.

What was measured:
[1] = qHTS assay to identify small molecule agonists of the peroxisome proliferator-activated receptor delta (PPARd) signaling pathway - cell viability counter screen (AID 743211); further: on the % scale 0 is the no-effect control and ±100 the full control effect; nearly all actives have a fitted effect of over 55% in size
Procedure, shortened: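 Viability of GeneBLAzer PPARd UAS-bla HEK293H cells was assessed after 17 h compound incubation at 37C, using CellTiter-Glo reagent added after the reporter read and luminescence recorded 30 min later.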

[2] = molecular target: Peroxisome proliferator-activated receptor delta (Homo sapiens) (UniProt Q03181); assay: qHTS assay to identify small molecule agonists of the peroxisome proliferator-activated receptor delta (PPARd) signaling pathway (AID 743212; calls by dose curve; further: on the % scale 0 is the no-effect control and ±100 the full control effect)
Procedure, shortened: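 HEK293H PPARd-bla cells; 5 h preincubation 37 C/5% CO2; compound (DMSO) 37 C; LiveBLAzer B/G FRET substrate 2 h RT; fluorescence intensity.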

[3] = qHTS assay to identify small molecule antagonists of the peroxisome proliferator-activated receptor delta (PPARd) signaling pathway - cell viability counter screen (AID 743213); further: on the % scale 0 is the no-effect control and ±100 the full control effect; nearly all actives have a fitted effect of over 50% in size
Procedure, shortened: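 Viability counter-screen, qHTS format: PPARd-bla HEK293H, L165041 300 nM final, 17 h compound exposure at 37 C, CellTiter-Glo luminescence after 30 min RT.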

[4] = molecular target: Peroxisome proliferator-activated receptor delta (Homo sapiens) (UniProt Q03181); assay: qHTS assay to identify small molecule antagonists of the peroxisome proliferator-activated receptor delta (PPARd) signaling pathway (AID 743215; active means well fitted inhibition curve with a large enough effect in the signal ratio in the repeat runs, not every such curve was filed as active; the % refers to the signal ratio;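 further: cells stimulated with agonist L165041 at 300 nM final during compound exposure; series mostly up to about 62 µM; on the % scale 0 is the no-effect control and ±100 the full control effect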)
Procedure, shortened: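 HEK293H UAS-bla, PPARd; agonist L165041 300 nM final with cpd in DMSO; 37 C 17 h; FRET substrate, RT 2 h; fluorescence intensity.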

[5] = molecular target: Bile acid receptor (Homo sapiens) (UniProt Q96RI1); assay: qHTS assay to identify small molecule antagonists of the farnesoid-X-receptor (FXR) signaling pathway (AID 743217; active means well fitted inhibition curve with a large enough effect in the signal ratio in the repeat runs, not every such curve was filed as active; the % refers to the signal ratio; further: on the % scale 0 is the no-effect control and ±100 the full control effect)
Procedure, shortened: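 GeneBLAzer FXR-UAS-bla HEK 293T, CDCA-stimulated (50 uM final). Compound treatment 16 h, 37 °C. Detection: beta-lactamase cleavage of B/G FRET substrate, fluorescence.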

[6] = qHTS assay to identify small molecule agonists of the farnesoid-X-receptor (FXR) signaling pathway - cell viability counter screen (AID 743218); further: on the % scale 0 is the no-effect control and ±100 the full control effect; nearly all actives have a fitted effect of over 45% in size
Procedure, shortened: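 Parallel cytotoxicity test: compound-treated (16 h, 37 C) HEK 293T FXR-bla reporter cells were lysed with CellTiter-Glo and luminescence recorded.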

[7] = molecular target: Bile acid receptor (Homo sapiens) (UniProt Q96RI1); assay: qHTS assay to identify small molecule agonists of the farnesoid-X-receptor (FXR) signaling pathway (AID 743220; active means well fitted activation curve with a large enough effect in the signal ratio in the repeat runs, not every such curve was filed as active; the % refers to the signal ratio; further: on the % scale 0 is the no-effect control and ±100 the full control effect)
Procedure, shortened: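 Beta-lactamase reporter under UAS control in GeneBLAzer FXR HEK 293T cells (5000/well) measured with LiveBLAzer FRET substrate after 2 h at room temperature. Compound exposure lasted 16 h at 37C.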

[8] = qHTS assay to identify small molecule antagonists of the farnesoid-X-receptor (FXR) signaling pathway - cell viability counter screen (AID 743221; active means well fitted cell-killing curve with a large enough effect in the repeat runs, not every such curve was filed as active; further: on the % scale 0 is the no-effect control and ±100 the full control effect; nearly all actives have a fitted effect of over 50% in size)
Procedure, shortened: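 Quantitative HTS of the Tox21 10K library run in parallel with the beta-lactamase reporter read. HEK 293T cells carrying a UAS-driven bla reporter got compound and 50 uM CDCA (final) for 16 h; ATP-based luminescence followed.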

[9] = molecular target: Vitamin D3 receptor (Homo sapiens) (UniProt P11473); assay: qHTS assay to identify small molecule agonists of the vitamin D receptor (VDR) signaling pathway (AID 743222; calls by dose curve; further: on the % scale 0 is the no-effect control and ±100 the full control effect)
Procedure, shortened: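 In VDR-bla cells, compound-induced beta-lactamase expression is quantified by FRET substrate fluorescence. Treatment lasts 16 h at 37C; substrate develops 2 h at room temperature.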

[10] = qHTS assay to identify small molecule agonists of the vitamin D receptor (VDR) signaling pathway - cell viability counter screen (AID 743224); further: series mostly up to about 63 µM; on the % scale 0 is the no-effect control and ±100 the full control effect; nearly all actives have a fitted effect of over 50% in size
Procedure, shortened: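 Plated VDR-bla cells (4 h, 37C) received compound, incubated 16 h, then LiveBLAzer substrate 2 h RT; CellTiter-Glo added afterwards, luminescence read at 30 min.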

[11] = qHTS assay to identify small molecule antagonists of the vitamin D receptor (VDR) signaling pathway - cell viability counter screen (AID 743225); further: on the % scale 0 is the no-effect control and ±100 the full control effect; nearly all actives have a fitted effect of over 50% in size
Procedure, shortened: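 Cells (VDR-UAS-bla HEK 293T) are plated, rested 4 h at 37C, dosed with compound and 3 nM final 1-alpha,25-dihydroxy vitamin D3, and incubated 16 h. Viability is taken from CellTiter-Glo luminescence in the reporter wells.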

[12] = qHTS assay to identify small molecule agonists of the NFkB signaling pathway (AID 1159509; active means well fitted curve in the direction sought with a large enough effect in the signal ratio in the repeat runs, not every such curve was filed as active; the % refers to the signal ratio)
Procedure, shortened: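 ME-180 NFkB-bla, 2,000 cells/well, overnight plating; cpd pinned in DMSO, 5 h 37 C; B/G FRET substrate 1.5 h RT; ex 405, em 460/530 nm.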

[13] = qHTS assay to identify small molecule agonists of the NFkB signaling pathway - cell viability counter screen (AID 1159515; calls by dose curve; further: series mostly up to about 61 µM; on the % scale 0 is the no-effect control and ±100 the full control effect; nearly all actives have a fitted effect of over 55% in size)
Procedure, shortened: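 Using the same wells as the NFkB reporter read, ME-180 NFkB-bla cells given compounds for 5 hr were assessed for viability via CellTiter-Glo, with luminescence taken after a 30 min room-temperature incubation.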

[14] = qHTS assay to identify small molecule agonists of the endoplasmic reticulum stress response signaling pathway (AID 1159516; active means well fitted activation curve with a large enough effect in the signal ratio in the repeat runs, not every such curve was filed as active; the % refers to the signal ratio; further: on the % scale 0 is the no-effect control and ±100 the full control effect)
Procedure, shortened: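 An ESRE-bla HeLa cell assay: compounds were pin-transferred from DMSO onto overnight-plated cells and left 5 hr at 37 C. Substrate was then loaded for 2 hr at room temperature before reading fluorescence at 460 nm and 530 nm.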

[15] = qHTS assay to identify small molecule agonists of the endoplasmic reticulum stress response signaling pathway - cell viability counter screen (AID 1159517; calls by dose curve)
Procedure, shortened: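 HeLa cells carrying an ESRE-driven beta-lactamase reporter receive compound for 5 hr at 37 C. Cell viability is then gauged with CellTiter-Glo by luminescence, 30 min at room temperature.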

[16] = qHTS assay to identify small molecule antagonists of the retinoid-related orphan receptor gamma (ROR-gamma) signaling pathway - cell viability counter screen (AID 1159520)
Procedure, shortened: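 Cytotoxicity was read from cellular ATP (CellTiter-Glo luminescence) after 16 hr at 37 C with 1 uM doxycycline induction. The inducer was added 2 hr after compound transfer to Tet-on ROR gamma CHO cells.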

[17] = molecular target: Nuclear receptor ROR-gamma (Homo sapiens) (UniProt P51449); assay: qHTS assay to identify small molecule antagonists of the retinoid-related orphan receptor gamma (ROR-gamma) signaling pathway (AID 1159521)
Procedure, shortened: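 RORγ antagonism is scored from reduced reporter luminescence in Tet-on CHO cells. Induction used 1 uM final doxycycline hyclate for 16 h at 37 C, following a 2 h compound exposure.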

[18] = qHTS assay to identify small molecule agonists of the AP-1 signaling pathway - cell viability counter screen (AID 1159525; calls by dose curve; further: nearly all actives have a fitted effect of over 55% in size)
Procedure, shortened: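 Luminescent ATP readout (Cell Titer Glo, 30 min RT), normalised to DMSO and tetra n-octyl ammonium bromide controls. Cells were ME-180 AP-1-bla in 0.5% dialyzed FBS Opti-MEM, with a 5 h, 37 °C compound exposure.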

[19] = qHTS assay to identify small molecule agonists of the AP-1 signaling pathway (AID 1159526; calls by dose curve; further: on the % scale 0 is the no-effect control and ±100 the full control effect)
[20] = molecular target: Vitamin D3 receptor (Homo sapiens) (UniProt P11473); assay: qHTS assay to identify small molecule antagonists of the vitamin D receptor (VDR) signaling pathway (AID 743223; active means well fitted inhibition curve with a large enough effect in the signal ratio in the repeat runs, not every such curve was filed as active; the % refers to the signal ratio; further: on the % scale 0 is the no-effect control and ±100 the full control effect)
Procedure, shortened: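 Fluorescence from LiveBLAzer B/G FRET substrate, read after 2 h at room temperature, reflects beta-lactamase reporter activity in VDR-bla cells treated 16 h at 37C with compounds and agonist 1alpha,25-dihydroxyvitamin D3 (3 nM final).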

Bile acid receptor (Homo sapiens), sequence (Q96RI1 whole entry, looked up): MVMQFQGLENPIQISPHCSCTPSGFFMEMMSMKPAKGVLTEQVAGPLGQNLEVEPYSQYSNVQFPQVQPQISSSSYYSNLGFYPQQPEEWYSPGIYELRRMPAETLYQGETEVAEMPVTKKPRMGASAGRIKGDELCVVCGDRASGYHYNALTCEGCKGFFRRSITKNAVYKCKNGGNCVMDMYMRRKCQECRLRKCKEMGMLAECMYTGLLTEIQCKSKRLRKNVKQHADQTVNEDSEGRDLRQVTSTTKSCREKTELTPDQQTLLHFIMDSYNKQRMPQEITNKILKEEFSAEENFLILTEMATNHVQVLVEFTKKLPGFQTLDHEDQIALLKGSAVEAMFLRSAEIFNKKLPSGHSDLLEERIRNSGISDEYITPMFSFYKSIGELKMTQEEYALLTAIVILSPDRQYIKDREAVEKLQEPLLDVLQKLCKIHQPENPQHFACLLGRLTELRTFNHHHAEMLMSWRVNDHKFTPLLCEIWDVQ
Peroxisome proliferator-activated receptor delta (Homo sapiens), sequence (Q03181 whole entry, looked up): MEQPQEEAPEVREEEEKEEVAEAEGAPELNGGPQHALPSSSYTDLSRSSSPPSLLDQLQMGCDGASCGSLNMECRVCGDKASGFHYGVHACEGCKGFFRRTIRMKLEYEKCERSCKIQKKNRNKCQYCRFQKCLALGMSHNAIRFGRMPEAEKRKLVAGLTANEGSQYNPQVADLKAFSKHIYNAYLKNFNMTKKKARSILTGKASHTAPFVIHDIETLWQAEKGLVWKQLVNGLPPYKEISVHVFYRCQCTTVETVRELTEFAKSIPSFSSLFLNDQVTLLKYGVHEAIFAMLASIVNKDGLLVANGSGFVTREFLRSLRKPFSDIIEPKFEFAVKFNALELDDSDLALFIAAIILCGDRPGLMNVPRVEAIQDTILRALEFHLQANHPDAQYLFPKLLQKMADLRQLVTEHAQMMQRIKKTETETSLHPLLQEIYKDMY
Vitamin D3 receptor (Homo sapiens), sequence (P11473 whole entry, looked up): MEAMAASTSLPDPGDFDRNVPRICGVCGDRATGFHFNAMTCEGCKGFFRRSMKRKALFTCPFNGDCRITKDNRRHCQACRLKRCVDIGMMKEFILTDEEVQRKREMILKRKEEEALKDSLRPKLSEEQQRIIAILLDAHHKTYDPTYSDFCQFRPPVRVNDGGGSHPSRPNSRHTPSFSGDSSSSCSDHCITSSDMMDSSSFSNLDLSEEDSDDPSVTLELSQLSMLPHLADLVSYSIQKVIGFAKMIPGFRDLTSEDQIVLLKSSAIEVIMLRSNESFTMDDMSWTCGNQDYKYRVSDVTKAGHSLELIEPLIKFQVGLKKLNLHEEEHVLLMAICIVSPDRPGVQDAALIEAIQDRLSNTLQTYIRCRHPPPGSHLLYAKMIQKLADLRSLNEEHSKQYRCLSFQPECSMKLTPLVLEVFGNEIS

C=CCCCCCCCCCCCC
inactive: outcome [1] | outcome [2] | outcome [3] | outcome [4] | Potency [5] | Potency [6] | Potency [7] | outcome [8] | outcome [9] | Potency [10] | outcome [11] | outcome [12] | outcome [13] | outcome [14] | Potency [15] | outcome [16] | outcome [17] | outcome [18] | outcome [19]

COc1ccc(Br)c(C)c1
inactive: outcome [1] | outcome [2] | outcome [3] | outcome [4] | Potency [5] | Potency [6] | Potency [7] | outcome [8] | Potency [10] | outcome [11] | outcome [12] | outcome [13] | outcome [14] | Potency [15] | outcome [16] | outcome [17] | outcome [18] | outcome [19]

CN=C(NC#N)Nc1ccc(C2=NNC(=O)CC2C)cc1 (stereo not drawn)
inactive: outcome [1] | outcome [2] | outcome [3] | outcome [4] | Potency [6] | outcome [8] | outcome [9] | outcome [20] | Potency [10] | outcome [11] | outcome [12] | outcome [13] | outcome [14] | Potency [15] | outcome [16] | outcome [17] | outcome [18] | outcome [19]

CC(=O)NCCCCCC(=O)O
inactive: outcome [1] | outcome [2] | outcome [3] | outcome [4] | Potency [6] | outcome [8] | outcome [9] | outcome [20] | Potency [10] | outcome [11] | outcome [12] | outcome [13] | outcome [14] | Potency [15] | outcome [16] | outcome [17] | outcome [18] | outcome [19]

CC(C)C(=O)OCCc1ccccc1
inactive: outcome [1] | outcome [2] | outcome [3] | outcome [4] | Potency [5] | Potency [6] | Potency [7] | outcome [8] | outcome [9] | outcome [20] | Potency [10] | outcome [11] | outcome [12] | outcome [13] | outcome [14] | Potency [15] | outcome [16] | outcome [17] | outcome [18] | outcome [19]

COC(=O)c1ccccc1C(=O)c1ccc(OCCN2CCCCC2)cc1
inactive: outcome [1] | outcome [2] | outcome [3] | outcome [4] | Potency [5] | Potency [7] | outcome [8] | outcome [9] | outcome [20] | Potency [10] | outcome [11] | outcome [12] | outcome [13] | outcome [14] | Potency [15] | outcome [16] | outcome [17] | outcome [18] | outcome [19]

COCCOCCOCCOCCO
inactive: outcome [1] | outcome [2] | outcome [3] | outcome [4] | Potency [5] | Potency [6] | Potency [7] | outcome [8] | Potency [10] | outcome [12] | outcome [13] | outcome [14] | Potency [15] | outcome [16] | outcome [17] | outcome [18] | outcome [19]

Cc1ccsc1/C=C/C1=NCCCN1C
inactive: outcome [1] | outcome [2] | outcome [3] | outcome [4] | Potency [5] | Potency [7] | outcome [8] | outcome [9] | outcome [20] | Potency [10] | outcome [11] | outcome [12] | outcome [13] | outcome [14] | Potency [15] | outcome [16] | outcome [17] | outcome [18] | outcome [19]

CCCCCCCCC1CCC(=O)O1 (stereo not drawn)
inactive: outcome [1] | outcome [2] | outcome [3] | outcome [4] | Potency [5] | Potency [6] | Potency [7] | outcome [8] | outcome [9] | Potency [10] | outcome [11] | outcome [12] | outcome [13] | outcome [14] | Potency [15] | outcome [16] | outcome [17] | outcome [18] | outcome [19]

Cc1cccc2nccnc12
inactive: outcome [1] | outcome [2] | outcome [3] | outcome [4] | Potency [5] | Potency [6] | Potency [7] | outcome [8] | outcome [9] | Potency [10] | outcome [11] | outcome [12] | outcome [13] | outcome [14] | Potency [15] | outcome [16] | outcome [17] | outcome [18] | outcome [19]

CCCC/C=C/C=C\C=O
inactive: outcome [1] | outcome [2] | outcome [3] | outcome [4] | Potency [5] | Potency [6] | Potency [7] | outcome [8] | outcome [9] | outcome [20] | Potency [10] | outcome [11] | outcome [12] | outcome [13] | outcome [14] | Potency [15] | outcome [16] | outcome [17] | outcome [18] | outcome [19]

OC[C@H](Cc1cccc(O)c1)[C@H](CO)Cc1cccc(O)c1
inactive: outcome [1] | outcome [2] | outcome [3] | outcome [4] | Potency [5] | Potency [6] | Potency [7] | outcome [8] | outcome [9] | outcome [20] | Potency [10] | outcome [11] | outcome [12] | outcome [13] | outcome [14] | Potency [15] | outcome [16] | outcome [17] | outcome [18] | outcome [19]

Cc1nc2n(c(=O)c1CCN1CCC(c3noc4cc(F)ccc34)CC1)CCC[C@H]2O
inactive: outcome [1] | outcome [2] | outcome [3] | outcome [4] | Potency [5] | Potency [6] | Potency [7] | outcome [8] | outcome [9] | outcome [20] | Potency [10] | outcome [11] | outcome [12] | outcome [13] | outcome [14] | Potency [15] | activity, negative = cytotoxicity [16] 0.561% [at 19 µM] | activity change, negative = inhibition [17] 29.3% [at 19 µM] | viability change, negative = cytotoxic [18] 2.97% [at 15.8 µM] | activation [19] 6.23% [at 15.8 µM]

O=C(NCCN1CCOCC1)c1ccc(Cl)cc1
inactive: outcome [1] | outcome [2] | outcome [3] | outcome [4] | Potency [5] | outcome [8] | outcome [9] | Potency [10] | outcome [11] | outcome [12] | outcome [13] | outcome [14] | Potency [15] | outcome [16] | outcome [17] | outcome [18] | outcome [19]

CO[C@@H]1[C@@H](OC(N)=O)[C@@H](O)[C@H](Oc2ccc3c(O)c(NC(=O)c4ccc(O)c(CC=C(C)C)c4)c(=O)oc3c2C)OC1(C)C
inactive: outcome [1] | outcome [2] | outcome [3] | outcome [4] | Potency [5] | Potency [6] | Potency [7] | outcome [8] | outcome [9] | outcome [20] | Potency [10] | outcome [11] | outcome [12] | outcome [13] | outcome [14] | Potency [15] | outcome [16] | outcome [17] | outcome [18] | outcome [19]
